Giardia FBPA inh = Giardia lamblia aldolase inhibition | AID 2451 | A8B2U2 | 290,000 compounds, 0.71% hits | Potency, µM (doses to about 59.6 µM), for the others: top-dose activity, negative = inhibition, usual class: inhibitors | purified Giardia FBPA; further: potency means the concentration at half of the fitted maximal effect; on the % scale 0 is the no-effect control and ±100 the full control effect; nearly all actives have a fitted effect of over 55% in size
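40 nM FBPA preincubated 10 min at RT with compound (up to 57.5 uM final), then substrate plus GAPDH/TPI/NAD/arsenate coupling and diaphorase/resazurin added. Fluorescence read after 20 min at RT, 525/598 nm.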
Cycloheximide cs = counter-screen for Shiga toxin inhibitors: cycloheximide protein synthesis inhibition; cell reporter, cycloheximide protein synthesis inhibition counterscreen; max response, %; 300,000 compounds, 12% hits; in the data active means max response mostly above about 13%, no sharp cut-off; inactive means mostly below about 14%; further: read at 38.3 µM for the half of the compounds with a filed dose; 0% is about no effect
Shiga inhibitor = Shiga toxin inhibition; Vero cells, Shiga toxin protein synthesis inhibition reporter; inhibition, % at 38.7 µM; 290,000 compounds, 9.2% hits; AID 2315; in the data active means inhibition mostly above about 28%, no sharp cut-off; inactive means mostly below about 43%; further: 0% is about no effect
NS1 function inh = blocks influenza NS1 protein function; Potency, µM (top dose mostly 46.1 µM), without a hit: at the highest dose activity, positive = more growth; 270,000 compounds, 0.4% hits; AID 2326; calls by dose curve; further: potency means the concentration at half of the fitted maximal effect; actives are rising curves; nearly all actives have a fitted effect of over 50% in size
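Recovery from NS1-induced slow growth read by OD600 in budding yeast switched to galactose assay medium (pH 6.0, -URA) at 1:100 dilution. Compound 23 nl per well; the matching strain lacking NS1 serves as control.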
LmPK inhibitor = inhibitors of Leishmania mexicana pyruvate kinase; purified LmPK, Kinase-Glo ATP luminescence, 1 h; Potency, µM (series often up to 57.5 µM), for inactives: at the top dose activity change, negative = inhibition, usual class: inhibitors; 290,000 compounds, 0.37% hits; further: potency means the concentration at half of the fitted maximal effect; on the % scale 0 is the no-effect control and ±100 the full control effect
Target sequence (Q27686 whole entry, looked up): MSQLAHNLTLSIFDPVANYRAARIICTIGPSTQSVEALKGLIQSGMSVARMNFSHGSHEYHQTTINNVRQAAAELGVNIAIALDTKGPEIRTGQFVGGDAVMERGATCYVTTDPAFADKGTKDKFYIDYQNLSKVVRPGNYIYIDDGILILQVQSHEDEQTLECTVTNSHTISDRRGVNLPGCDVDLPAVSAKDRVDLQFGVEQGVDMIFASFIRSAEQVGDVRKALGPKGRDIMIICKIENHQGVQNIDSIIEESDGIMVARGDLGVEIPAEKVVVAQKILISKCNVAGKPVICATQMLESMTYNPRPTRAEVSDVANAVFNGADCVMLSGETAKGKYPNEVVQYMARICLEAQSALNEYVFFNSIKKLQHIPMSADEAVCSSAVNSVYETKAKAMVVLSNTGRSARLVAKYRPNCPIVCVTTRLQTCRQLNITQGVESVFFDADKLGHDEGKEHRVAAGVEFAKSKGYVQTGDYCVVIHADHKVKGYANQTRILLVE
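Purified LmPK (0.1 nM) with 0.5 mM PEP and 0.1 mM ADP in imidazole buffer pH 7.2 with MgCl2/KCl, 1 h at room temperature. ATP formed was read by luciferase luminescence and normalized to no-enzyme and uninhibited controls.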
Starred values were filed as active, the others as inactive; ? = inconclusive; . = not tested or not shown. This is a sample that favours compounds with a hit; in the whole collection about 14% have one here. Unless noted, the call rests on the fitted dose curve; in most records, active means well fitted curve in the direction sought with a large enough effect; inconclusive means small, poorly fitted or top-dose-only effect, or another doubt; inactive means no such curve, though single readings can be large; an effect the other way counts as inactive or inconclusive.

SMILES	Giardia FBPA inh	Cycloheximide cs	Shiga inhibitor	NS1 function inh	LmPK inhibitor
CCCCC/C=C\C/C=C\C[C@H](O)/C=C/C=C\CCCC(=O)O	6.5%	.	.	.	.
Cc1occc1C(=O)N/N=C/c1c[nH]c2ccccc12	-7.0%	47.6*	96.0*	-7.8%	-11.7%
COC(=O)Nc1ccc(SCC(=O)c2ccc(Cl)cc2)cc1	-3.4%	9.5	19.5	2.5%	-1.5%
COc1ccc2nc3sc(C(=O)N4CCN(C)CC4)cc3cc2c1	-3.7%	14.7*	20.5	2.6%	0.4%
COc1ccc(CCNC(=O)CCS(=O)(=O)c2ccc3c(c2)NC(=O)C(C)S3)cc1OC (centres undefined)	-9.7%	8.0	-3.0	12.4%	0.1%
COc1cc2c(cc1NC(=O)COCC(=O)O)oc1ccccc12	0.8%	-1.2	16.8	0.4%	0.3%
CCc1c2c(nc3cccc(C(C)C)c13)-c1cccc(=O)n1C2	-26.6%	.	.	.	.
COc1cc(NCC[C@@H]2CCCCN2)c2ncccc2c1	.	.	.	1.8%	.
COc1ccccc1N/N=C1\COC(C)(C)CC1=O	-0.2%	34.0*	137.5*	-5.9%	3.5%
c1ccc(CSc2ncccn2)cc1	0.1%	19.3*	6.3	2.6%	-7.0%
COc1ccc(/C(C)=N/N2C(=O)c3ccccc3NC2c2ccc(O)c(OC)c2)cc1 (centres undefined)	-8.7%	13.8*	32.8*	1.4%	0.8%
Cc1ccc(NC(=O)CCc2c(C)nn(-c3ccc(N4CCOCC4)nn3)c2C)cc1C	14.6%	20.1*	50.4*	-13.9%	3.3%
COc1cc(Cl)ccc1OCc1cc(C(=O)NCc2cc(C(C)C)no2)no1	.	67.4*	53.5*	-21.9%	-9.3%
C/C(=N\NC(=O)c1ccccc1)c1c(C)[nH]n(-c2ccccc2)c1=O	4.9%	49.2*	61.3*	-32.6%	-1.8%
CS(=O)(=O)Nc1ccc(OCc2ccccc2)cc1	2.5%	18.6*	55.0	-0.4%	5.5%
O=C(Nc1ccc(-c2csc(Nc3ccccc3)n2)cc1)c1ccccc1	-0.7%	2.0	15.8	3.7%	-2.7%
CCOC(=O)Cc1csc(NC(=O)Nc2cccc(Cl)c2)n1	4.2%	8.9*	25.7	1.7%	-2.0%
CC1=CC(c2ccccc2)=Nc2ccc(C)cc2N1	-17.7%	57.3*	43.3*	-3.2%	-24.1%
CN(C)/N=C/c1ccc(N2CCOCC2)cc1	3.5%	23.2*	45.2	.	-10.9%
Cc1ccc(C(=O)Cn2nnc3ccccc32)cc1	0.2%	37.5*	65.6*	1.5%	-16.0%
CCN(C(=O)COC(=O)c1nn(-c2ccccc2)c(=O)c2ccccc12)C1CCS(=O)(=O)C1 (centres undefined)	-2.2%	-2.6	0.9	-7.2%	3.1%
N/C(=N\OC(=O)Cc1ccccc1)c1ccc(Br)cc1	3.3%	53.2*	104.0*	-13.6%	-2.2%
COc1ccccc1N(C(=O)c1ccco1)C(C(=O)NC1CCCC1)c1ccncc1 (centres undefined)	6.4%	-3.9	-3.0	2.7%	-1.5%
COc1ccccc1NC(=O)CCc1nc2ccccc2s1	0.5%	14.5*	55.3	-7.6%	-1.2%
Cc1ccc2nc(Cl)c(/C=C/C(=O)c3ccco3)cc2c1	-4.0%	57.3*	80.9*	-31.2%	-8.8%
SMILES	Giardia FBPA inh	Cycloheximide cs	Shiga inhibitor	NS1 function inh	LmPK inhibitor
Cc1c(Cl)ccc2sc(NC(=O)C3CC3)nc12	8.6%	17.7*	27.6*	-47.6%	-2.7%
Cc1ccc(-c2nc(CSCC(=O)N3CCN(c4ccccn4)CC3)c(C)o2)cc1	-0.2%	18.2	-4.6	-32.0%	2.5%
COc1ccc(OC)c(CNC(=O)CCn2nc(C)c3c(C)n(-c4ccccc4)nc3c2=O)c1	.	-2.6	16.3	9.0%	0.8%
Cc1ccc(NC(=O)CSc2nncn2N)cc1C	3.9%	2.8	0.6	-4.3%	-5.2%
COc1ccc(C2=NN(C(N)=S)C(c3ccccc3)C2)cc1 (centres undefined)	-6.8%	31.9*	51.3*	.	11.3%
CN(C(=O)c1cccc(Nc2ccc(-c3ccc4c(c3)OCCO4)nn2)c1)C1CCCCC1	-0.2%	52.8*	64.4*	?	?
CCc1nnc(NC(=O)C2CC(=O)N(Cc3ccco3)C2)s1 (centres undefined)	10.3%	0.8	-4.5	0.8%	0.6%
COc1ccc(C2Nc3ccccc3C(=O)N2c2ccccc2)cc1COc1ccccn1 (centres undefined)	-0.4%	8.1	15.1	-1.0%	0.6%
COc1ccc(-c2cc(C(=O)N3CCCCCC3)c3ccccc3n2)c(OC)c1	-3.5%	9.2	4.0	-49.2%	4.1%
CC1(C)Cc2nc3sc4c(N(CCO)CCO)ncnc4c3cc2CO1	0.4%	21.3*	28.7	6.1%	1.5%
COc1ccc(/C(N)=N/OC(=O)CCc2ccccc2)cc1OC	-8.2%	27.4*	60.3	-2.2%	-0.3%
c1ccc(-n2cnc3cc(NCc4ccccn4)ccc32)cc1	-25.5%	59.0*	81.8*	-0.5%	-2.2%
CS(=O)(=O)c1ccc(-c2csc(-c3cccnc3)n2)cc1	-6.0%	39.1*	54.0	-0.9%	-1.4%
Cc1ccc(-c2nnc(-c3ccc(Br)cc3)o2)o1	4.9%	18.4*	26.9*	0.4%	-0.5%
O=C(Nc1ccccc1N1CCCC1)c1cccc(-c2cc3ccccc3oc2=O)c1	-7.8%	17.7*	29.3	?	4.4%
O=C(O)CCC(=O)C(=O)O	.	.	.	-1.4%	.
Cc1cc(C(=O)Nn2cnc3ccccc3c2=O)ccc1[N+](=O)[O-]	11.1%	5.1	-7.7	.	1.5%
CCc1ccccc1NC(=O)Nc1ccc(F)cc1F	2.9%	-1.3	1.7	.	-6.4%
COc1ccc(NC(=O)N2CCNC(=O)C2CC(=O)Nc2ccc(F)cc2)cc1 (centres undefined)	.	-2.3	-6.3	3.4%	-0.9%
Cc1ccccc1C(=O)c1cccn1CC(=O)NCc1ccccc1Cl	17.7%	21.6*	49.6*	-5.6%	-6.9%
CC1CN(CCCCOc2ccc(Cl)c3ccccc23)CC(C)O1 (centres undefined)	?	3.2	4.4	-19.3%	-2.6%
Cc1ccc2nc(Cl)c(/C=N/Nc3ccc(C(=O)O)cc3)cc2c1	?	32.2*	36.4	1.2%	-10.3%
CCOC(=O)c1ccc(NC(=O)CCOc2ccccc2)cc1	2.6%	8.8	22.4	-59.6%	-0.3%
Cc1cccc(C(=O)Nc2cc(OCc3cccc(F)c3)c(Cl)cc2Cl)c1	-0.5%	15.8*	32.5	2.2%	3.5%
N#CC(CO)(Cc1ccc(OC(F)F)cc1)c1nc2ccccc2[nH]1 (centres undefined)	-0.6%	22.6*	39.9*	-4.0%	-1.3%
SMILES	Giardia FBPA inh	Cycloheximide cs	Shiga inhibitor	NS1 function inh	LmPK inhibitor
COc1ccc(NC(=O)C2C3CCC4C(CCC32)C4(Cl)Cl)cc1 (centres undefined)	0.5%	-5.7	-2.1	7.2%	1.0%
O=C(Nc1ccc2c(c1)C(=O)OC2)c1ccc(Cl)cc1Cl	8.0%	16.0	10.1	-9.5%	0.3%
COc1ccc(OCC(=O)N/N=C(\C)c2cccs2)cc1	1.4%	-0.8	-5.1	2.9%	4.1%
Cc1sc(NC(=O)/C=C/c2ccc3c(c2)OCO3)nc1-c1ccccc1	1.5%	-1.0	11.3	?	0.8%
Cc1[nH]n(-c2ccccc2)c(=O)c1C(=O)Nc1ccccc1	-9.7%	16.4*	30.7	-10.0%	1.9%
CC(=O)c1ccc(OC(=O)Cc2cccc3ccccc23)cc1	2.4%	-3.3	-9.3	-38.8%	6.0%
C=CCN(C(=O)C1=NN(C2CCS(=O)(=O)C2)C(=O)CC1)c1nc(-c2ccc([N+](=O)[O-])cc2)cs1 (centres undefined)	0.5%	37.6*	41.9	6.2%	2.1%

Screening results as filed in PubChem BioAssay.
